From PubChem BioAssay (NCATS)
Records with an inconclusive call do not appear. Active and inactive are the calls of the source. The call rests on the fitted dose curve; in most records, active means well fitted inhibition curve with a large enough effect; inconclusive means small, poorly fitted or top-dose-only effect; inactive means flat fitted curve, though single readings scatter.

Test: BET inhibitor-based combinations targeting novel dependencies in MECOM-rearranged (r) AML: AML-191 cell line (AID 2202236; further: nearly all actives have a fitted effect of over 35% in size)
Conditions: AML-191 viability, CellTiter-Glo luminescence, 48 h; series mostly up to 46 µM
Summary of the method: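 AML cell lines seeded at 500 cells/well, treated with 11-point dose curves for 48 h. Viability by CellTiter-Glo luminescence, normalised to DMSO and empty wells; activity expressed as AUC and per-cell-line Z-transformed AUC.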
Potency means the concentration at half of the fitted maximal effect.

Structure (SMILES) | Potency
CCC(=O)N1CCOc2c(cc(-c3cc(OC)cc(OC)c3)cc2C(=O)N[C@H]2CCCN(C)C2)C1 | 14.8 µM (active)
Clc1ccc(C(Cn2ccnc2)OCc2ccsc2Cl)c(Cl)c1 (stereo not drawn) | 23.5 µM (active)
Nc1ncccc1-c1nc2ccc(-c3ccccc3)nc2n1-c1ccc(C2(N)CCC2)cc1 | 18.6 µM (active)
Cc1ccc(-c2ncc(Cl)cc2-c2ccc(S(C)(=O)=O)cc2)cn1 | inactive
COc1c(Nc2ncc(Cl)c(N[C@H]3[C@H](C(N)=O)[C@@H]4C=C[C@@H]3C4)n2)ccc2c1CCC(N1CCOCC1)CC2 (stereo partly drawn) | 18.6 µM (active)
COc1cc(NS(C)(=O)=O)ccc1Nc1c2ccccc2nc2ccccc12 | 0.742 µM (active)
Cc1ccc([C@@H]2O[C@H](CO)[C@@H](O)[C@H](O)[C@H]2O)cc1Cc1ccc(-c2ccc(F)cc2)s1 | 20.9 µM (active)
C[C@H]1CN(C2COC2)CCN1c1ccc(Nc2cc(-c3ccnc(N4CCn5c(cc6c5CC(C)(C)C6)C4=O)c3CO)cn(C)c2=O)nc1 | inactive
O=C(Nc1cccc(Nc2ncc(Br)c(NCCc3cnc[nH]3)n2)c1)N1CCCC1 | 5.25 µM (active)
CCOC(=O)[C@H](CCc1ccccc1)N[C@H]1CCc2ccccc2N(CC(=O)O)C1=O | inactive
CCN(CC)CCNc1ccc(C)c2sc3ccccc3c(=O)c12 | 16.6 µM (active)
CC1=C2C[C@H]3[C@@H](CC[C@@H]4C[C@H](NS(C)(=O)=O)CC[C@@]43C)[C@@H]2CC[C@@]2(C1)O[C@@H]1C[C@H](C)CN[C@H]1[C@H]2C | 20.9 µM (active)
C=CCNC1=C2C[C@@H](C)C[C@H](OC)[C@H](O)[C@@H](C)/C=C(\C)[C@H](OC(N)=O)[C@@H](OC)/C=C\C=C(/C)C(=O)NC(=CC1=O)C2=O | 18.6 µM (active)
